Results filed as inconclusive are left out. Active and inactive are the calls of the source. Calls follow the shape of the dose curve; as a rule, active = well fitted curve in the direction sought with a large enough effect; inconclusive = small, poorly fitted or top-dose-only effect, or another doubt; inactive = no such curve, though single readings can be large; an effect the other way counts as inactive or inconclusive.
Key:
CRL-7250 = normal cell line; test: Cytotoxic Profiling of Annotated Libraries Using Quantitative High-Throughput Screening (AID 1296008); conditions: Five cell lines viability, CellTiter-Glo ATP luminescence, 48-72 h; max response: hits give low values; also: nearly all actives have a fitted effect of over 60% in size; also: potency is read from the fitted curve at half-maximal effect; as to max response: % is scaled to controls: 0 for no effect and ±100 for the full control effect
Summary of the method: (§1)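 Cytotoxicity was measured as CellTiter-Glo ATP luminescence, read after 10 min at room temperature. Compound treatment of the cells lasted 48 or 72 hr at 37 degrees Celsius in a qHTS format.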

HaCat [1] = test: as above; conditions: Five cell lines viability, CellTiter-Glo ATP luminescence, 48-72 h; max response: hits give low values
Summary of the method: as §1

KB-3-1 = test: as above; conditions: Five cell lines viability, CellTiter-Glo ATP luminescence, 48-72 h; max response: hits give low values
Summary of the method: as §1

HACAT [2] = test: qHTS assay to identify novel small-molecules to repurpose for Merkel cell carcinoma treatment (AID 1296009); conditions: MCC and control cell lines, CellTiter-Glo viability, 72 h; at 44.8 µM (top of the series) unless noted; also: nearly all actives have a fitted effect of over 60% in size
Summary of the method: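 72 hr, 37 degree celsius; NPC 8-pt / MIPE 11-pt dose response; compound pinned in DMSO; CellTiter-Glo, 10 min RT, luminescence; normalized to no-cell and DMSO controls.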

C33A = test: Primary qHTS to identify gynecologic anti-cancer compounds using libraries of approved drugs and bioactive compounds (AID 1345084); conditions: Gynecologic cancer cell panel viability, ATPlite luminescence, 48 h; series mostly up to 57.5 µM; also: % is scaled to controls: 0 for no effect and ±100 for the full control effect; nearly all actives have a fitted effect of over 55% in size
Summary of the method: (§2)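 Five-point cytotoxicity, 48 h drug exposure at 37 C, 5% CO2, on cells seeded 16 h beforehand. ATP content read by ATPlite luminescence.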

CASKI = test: as above; conditions: Gynecologic cancer cell panel viability, ATPlite luminescence, 48 h; series mostly up to 57.5 µM
Summary of the method: as §2

Es-2 = test: as above; conditions: Gynecologic cancer cell panel viability, ATPlite luminescence, 48 h; series mostly up to 57.5 µM
Summary of the method: as §2

HeLa = test: as above; conditions: Gynecologic cancer cell panel viability, ATPlite luminescence, 48 h; series mostly up to 57.5 µM
Summary of the method: as §2

Hek293T = test: as above; conditions: Gynecologic cancer cell panel viability, ATPlite luminescence, 48 h, control line for the selectivity index; series mostly up to 57.5 µM
Summary of the method: as §2

JEG-3 = test: as above; conditions: Gynecologic cancer cell panel viability, ATPlite luminescence, 48 h; series mostly up to 57.5 µM
Summary of the method: as §2

CAOV3 = test: as above; conditions: Gynecologic cancer cell panel viability, ATPlite luminescence, 48 h; series mostly up to 57.5 µM
Summary of the method: as §2

OV90 = test: as above; conditions: Gynecologic cancer cell panel viability, ATPlite luminescence, 48 h; series mostly up to 57.5 µM
Summary of the method: as §2

NIH3T3 = test: Cytotoxic Profiling of Annotated Libraries Using Quantitative High-Throughput Screening (AID 1296008); conditions: Five cell lines viability, CellTiter-Glo ATP luminescence, 48-72 h; max response: hits give low values; also: nearly all actives have a fitted effect of over 60% in size; also: potency is read from the fitted curve at half-maximal effect; as to max response: % is scaled to controls: 0 for no effect and ±100 for the full control effect
Summary of the method: as §1

Cc1csc(N(C(=O)CSc2ccc(-c3ccccc3)nn2)C2CC2)n1
inactive: max response (CRL-7250) -10.7% | outcome (HaCat [1]) | max response (KB-3-1) -2.9% | outcome (HACAT [2]) | Potency (C33A) | Potency (CASKI) | Potency (Es-2) | Potency (HeLa) | Potency (Hek293T) | Potency (JEG-3)

COc1ccc(NC(=O)c2ccc(C(=N)N(C)C)cc2)c(C(=O)Nc2ccc(Cl)cn2)c1
inactive: max response (CRL-7250) 3.5% | max response (HaCat [1]) -16.4% | max response (KB-3-1) 2.86% | Potency (C33A) | Potency (CAOV3) | Potency (CASKI) | Potency (Es-2) | Potency (HeLa) | Potency (Hek293T) | Potency (JEG-3) | Potency (OV90)

COC(CCc1ccc(O)cc1)CC(=O)CCc1ccc(O)cc1 (configuration not stated)
inactive: max response (CRL-7250) 3.53% | max response (HaCat [1]) -18.6% | outcome (KB-3-1) | Potency (C33A) | Potency (CASKI) | Potency (Es-2) | Potency (HeLa) | Potency (Hek293T) | Potency (OV90)

NCCOc1cc(C(=O)Nc2cc(OCCN)c3ccccc3n2)nc(C(=O)Nc2cc(OCCN)c3ccccc3n2)c1
active: Potency (CRL-7250) 7.31 µM | Potency (HaCat [1]) 2.63 µM | Potency (KB-3-1) 16.4 µM
inactive: Potency (CAOV3) | Potency (Es-2) | Potency (Hek293T) | Potency (JEG-3) | Potency (OV90)

COc1ccc(-c2c(C)nn3c(NCCN4CCOCC4)cc(C)nc23)cc1OC
inactive: max response (CRL-7250) -19% | max response (HaCat [1]) -11.4% | outcome (KB-3-1) | Potency (C33A) | Potency (CAOV3) | Potency (CASKI) | Potency (Es-2) | Potency (HeLa) | Potency (Hek293T) | Potency (JEG-3) | Potency (OV90)

Nc1nc2c(ncn2C2OC3COP(=O)(O)OC3C2O)c(=O)[nH]1 (configuration not stated)
inactive: max response (CRL-7250) -27.3% | max response (HaCat [1]) -25.5% | max response (KB-3-1) 9.92% | Potency (C33A) | Potency (CAOV3) | Potency (Es-2) | Potency (HeLa) | Potency (Hek293T) | Potency (JEG-3)

C=CC(=O)N1CCC[C@@H](n2nc(-c3cccc(C(=O)Nc4ccc(C(C)C)c(C)c4)c3)c3c(N)ncnc32)C1
active: Potency (CRL-7250) 20.6 µM | Potency (HaCat [1]) 16.4 µM
inactive: max response (KB-3-1) -9.98% | Potency (Hek293T) | Potency (JEG-3)

CCCCCc1ccc(/C=C/C(=O)Nc2cc(Cl)ccc2C(=O)O)cc1
inactive: max response (CRL-7250) -6.38% | max response (HaCat [1]) -35.2% | max response (KB-3-1) -3.71% | Potency (C33A) | Potency (CAOV3) | Potency (CASKI) | Potency (Es-2) | Potency (HeLa) | Potency (Hek293T) | Potency (JEG-3) | Potency (OV90)

O=C(NCCN1CCC(n2c(=O)[nH]c3ccccc32)CC1)c1ccc2ccccc2c1
inactive: max response (CRL-7250) 1.03% | max response (HaCat [1]) -42.4% | max response (KB-3-1) -2.44% | Potency (C33A) | Potency (CAOV3) | Potency (CASKI) | Potency (Es-2) | Potency (HeLa) | Potency (Hek293T) | Potency (JEG-3)

Fc1ccc(-c2nc(-c3c(F)cccc3F)[nH]c2-c2ccncc2)cc1
inactive: max response (CRL-7250) -5.53% | max response (HaCat [1]) -17.9% | max response (KB-3-1) 3.89% | Potency (C33A) | Potency (CAOV3) | Potency (CASKI) | Potency (Es-2) | Potency (Hek293T)

CCO[C@H]1CN(C2CCC(O)(c3ccc4c(c3)OCO4)CC2)C[C@@H]1NC(=O)CNC(=O)c1cccc(C(F)(F)F)c1 (some centres not stated)
inactive: max response (CRL-7250) 1.15% | max response (HaCat [1]) 1.49% | max response (KB-3-1) 7% | Potency (C33A) | Potency (CASKI) | Potency (Es-2) | Potency (HeLa) | Potency (Hek293T) | Potency (JEG-3) | Potency (OV90)

CCOC(=O)c1cnn(-c2ccccc2)c1NC(=O)c1cc2nc(-c3ccco3)cc(C(F)(F)Cl)n2n1
inactive: max response (CRL-7250) -4.16% | max response (HaCat [1]) 3.78% | max response (KB-3-1) 6.18% | Potency (C33A) | Potency (CAOV3) | Potency (CASKI) | Potency (Es-2) | Potency (HeLa) | Potency (Hek293T) | Potency (JEG-3) | Potency (OV90)

C=C1/C(=C/C=C2\CCC[C@]3(C)[C@@H]([C@H](C)/C=C/[C@H](O)C4CC4)CC[C@@H]23)C[C@@H](O)C[C@@H]1O
inactive: max response (CRL-7250) -7.4% | max response (HaCat [1]) -5.44% | max response (KB-3-1) 7.77% | Potency (C33A) | Potency (CAOV3) | Potency (CASKI) | Potency (Es-2) | Potency (HeLa) | Potency (Hek293T) | Potency (JEG-3) | Potency (OV90)

COc1ccc(C2(CNC(=O)c3ccc(NC(=O)c4ccco4)cc3)CCOCC2)cc1
inactive: max response (CRL-7250) -30.6% | max response (HaCat [1]) -26.6% | max response (KB-3-1) 8.83% | Potency (C33A) | Potency (CAOV3) | Potency (CASKI) | Potency (Es-2) | Potency (HeLa) | Potency (Hek293T) | Potency (JEG-3) | Potency (OV90)

COc1cccc(CN(C(=O)CC(C)(C)C)[C@H]2C[C@H](C(=O)N3CCNCC3)N(Cc3ccc4c(c3)OCO4)C2)c1
inactive: outcome (CRL-7250) | max response (HaCat [1]) -6.86% | outcome (KB-3-1) | Potency (C33A) | Potency (CAOV3) | Potency (CASKI) | Potency (Es-2) | Potency (HeLa) | Potency (Hek293T) | Potency (JEG-3) | Potency (OV90)

O=S(=O)(c1ccccc1)N(CC(F)(F)F)c1ccc(C(O)(C(F)(F)F)C(F)(F)F)cc1
inactive: outcome (CRL-7250) | outcome (HaCat [1]) | max response (NIH3T3) 0.0289% | outcome (HACAT [2]) | Potency (C33A) | Potency (CAOV3) | Potency (CASKI) | Potency (HeLa) | Potency (Hek293T) | Potency (JEG-3) | Potency (OV90)
